Assay outcomes as filed in PubChem.
LDHA block = blocks human lactate dehydrogenase A. AID 1347041. activity change, % (values are at about 110 or 230 µM). purified LDHA, NADH/diaphorase-resazurin fluorescence; stronger effect = lower value. hit rate 0.15% among 480,000; in the data active means activity change below about -30%; inconclusive means mostly about -25% to -30%;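 further: plate controls were DMSO wells for no effect and wells without enzyme for full effect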
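Enzyme activity of human lactate dehydrogenase 5 (2 nM; 0.06 mM NADH, 0.2 mM pyruvate, 5 min, RT) is measured via a resazurin/diaphorase fluorescence readout of residual NADH.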
A549 viability = kills or reduces viability of A549 cells in Nrf2 counter-screen. hit rate 0.16% among 390,000. Potency, µM (series often up to 46 µM), inactives show at the top dose activity change, negative = cytotoxicity, actives largely listed as inhibitors. AID 504648. A549 ARE-Fluc cells, CellTiter-Fluor viability, 18-24 h; further: potency means the concentration at half of the fitted maximal effect; on the % scale 0 is the no-effect control and ±100 the full control effect
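Cytotoxicity counterscreen: CellTiter-Fluor fluorescence was measured in A549 ARE_Fluc cells after 18-24 h of compound exposure in a concentration series. The subsequent BugLite luminescent read reports ARE-luciferase activity.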
mIDH1 inhibitor = blocks human mutant IDH1 R132H enzyme; IDH1-R132H enzyme, NADPH consumption, diaphorase/resazurin fluorescence; Potency, µM (doses to about 76.6 µM), without a hit: top-dose activity change, negative = inhibition, usual class: inhibitors; hit rate 0.093% among 390,000; further: potency means the concentration at half of the fitted maximal effect; on the % scale 0 is the no-effect control and ±100 the full control effect; nearly all actives have a fitted effect of over 65% in size
Target sequence (O75874 whole entry R132H, stated change not applied): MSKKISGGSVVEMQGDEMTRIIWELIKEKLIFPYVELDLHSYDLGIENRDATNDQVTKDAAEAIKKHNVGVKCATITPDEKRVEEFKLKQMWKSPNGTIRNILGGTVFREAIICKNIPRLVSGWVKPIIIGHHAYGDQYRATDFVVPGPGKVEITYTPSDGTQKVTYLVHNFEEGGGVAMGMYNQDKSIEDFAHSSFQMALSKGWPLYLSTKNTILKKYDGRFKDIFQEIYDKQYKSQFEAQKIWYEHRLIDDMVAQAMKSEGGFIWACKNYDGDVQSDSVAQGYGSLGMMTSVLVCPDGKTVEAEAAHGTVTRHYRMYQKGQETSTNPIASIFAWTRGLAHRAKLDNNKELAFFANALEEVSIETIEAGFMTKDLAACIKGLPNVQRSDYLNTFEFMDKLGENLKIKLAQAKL
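IDH1-R132H (0.5 ug/mL) preincubated 30 min with compound, then NADPH (0.016 mM) and alpha-KG (2 mM) added; 80 min at RT, pH 7.5. Remaining NADPH coupled via diaphorase/resazurin to fluorescence (540/590 nm); concentration-response curves normalized to no-enzyme control.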
Nrf2 inh = inhibitors of Nrf2 signaling | Potency, µM (titrated, usually from 46 µM), for the others: at the highest dose activity change, negative = inhibition, usual class: inhibitors | A549 ARE-Fluc reporter, luciferase luminescence, 18-24 h | hit rate 2.1% among 360,000; further: potency means the concentration at half of the fitted maximal effect; on the % scale 0 is the no-effect control and ±100 the full control effect; nearly all actives have a fitted effect of over 60% in size
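A549 ARE_Fluc cells, 5000/well, 5% FBS OPTI-MEM; compounds in dose-response, 18-24 h at 37 °C/5% CO2; CellTiter-Fluor viability read (Ex 405/Em 525), then BugLite luciferase luminescence = Nrf2 activity.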
12-LOX inh = inhibitors of human 12S-lipoxygenase ALOX12; purified 12hLO, xylenol orange hydroperoxide absorbance; Potency, µM (series often up to 108 µM), for the others: top-dose activity change, negative = inhibition, most hits filed as inhibitors; hit rate 1.1% among 580,000; further: potency means the concentration at half of the fitted maximal effect; on the % scale 0 is the no-effect control and ±100 the full control effect
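Purified human 12hLO at 150 nM in 25 mM Hepes, 0.01% Triton X-100, pH 7.0, preincubated 15 min at room temperature with compound. Reaction started with 40 uM arachidonic acid, 30 min at room temperature. Hydroperoxide measured by Fe-xylenol orange, 573/405 nm absorbance ratio.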
Nrf2 ARE act = Nrf2 pathway activation. hit rate 0.31% among 410,000. AREc32 ARE-luciferase reporter (MCF7-derived line), luminescence, 24 h. AID 624171. Potency, µM (series often up to 46.1 µM), inactives show at the highest dose activation, most hits filed as activators; further: potency means the concentration at half of the fitted maximal effect; % of control where 0% means no effect; nearly all actives have a fitted effect of over 65% in size
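AREc32_Fluc, 1000 cells/well, OPTI-MEM + 5% FBS, o/n 37 deg C 5% CO2; 23 nL cpd by pin tool, 24 hr; Steady-Glo 30 min RT, luminescence.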
* = called active by the depositor; ? = inconclusive; . = not tested or not shown; ! = a repeat was not active; [ ] = dose if it differs, or a comment. Rows were chosen to be rich in hits. Some 2.7% of all compounds tested hit in one or more screens of this group. Unless noted, the call rests on the fitted dose curve; in most records, active means well fitted curve in the direction sought with a large enough effect; inconclusive means small, poorly fitted or top-dose-only effect, or another doubt; inactive means no such curve, though single readings can be large; an effect the other way counts as inactive or inconclusive.

SMILES | LDHA block | A549 viability | mIDH1 inhibitor | Nrf2 inh | 12-LOX inh | Nrf2 ARE act
CN1CCN(c2ccc(NC(=O)c3ccc(-c4ccc(Br)cc4)o3)cc2)CC1 | -4 | ? | -5% | -6% | 50µM* | 10%
CCCCCn1c(=O)[nH]c2cc(C(=O)Nc3ccc(OC)cc3)ccc2c1=O | 0 | 6% | 1% | 10% | . | 0%
Cc1sc2ncn(CC(=O)NCC(=O)N3CCN(c4ccc(F)cc4)CC3)c(=O)c2c1C | -1 | -1% | -12% | 8.2µM* | -9% | 0%
COc1ccc(NC(=O)CN(C)C(=O)C2(c3ccccc3)CCCC2)cc1 | -7 | -4% | 4% | 8.2µM* | 0% | -1%
CCc1cc(CC)n(-c2nc3c(c(=O)n(CC(N)=O)c(=O)n3C)n2C)n1 | -3 | . | . | . | 24% | .
Cc1cc2oc(=O)cc(CN3CCN(C(=O)c4ccco4)CC3)c2cc1C(C)C | -6 | . | . | . | ? | .
CCCCn1c(=O)[nH]c(=O)c2c1nc(-c1cccc(OCC)c1OC)n2CCOC | 9 | . | . | . | -29% | .
CCn1ccc2cc(OC)ccc2c1=S | -4 | -14% | 3% | -13% | -12% | 3%
CCN(Cc1ccccc1)S(=O)(=O)c1ccc(C(=O)N(CCCN(C)C)c2nc3cc4c(cc3s2)OCO4)cc1 | 2 | -17% | 3% | -15% | ? | -3%
NCCCC[C@@H]1NC(=O)c2cc([N+](=O)[O-])cc(I)c2SC[C@@H](C(N)=O)NC(=O)[C@H](Cc2ccc(O)cc2)NC1=O | 1 | 2% | -7% | 1% | . | 0%
Cc1cc(C)cc(N(C(=O)c2cc3ccccc3oc2=O)C2C=CS(=O)(=O)C2)c1 (stereo not drawn) | -5 | 4% | 0% | -5% | 23% | 14µM*
CCn1cnc2c1c(=O)n(CC(=O)NC1CCS(=O)(=O)C1)c(=O)n2Cc1ccccc1 (stereo not drawn) | 3 | . | . | . | -4% | .
Cc1ccc(S(=O)(=O)N2C(=O)c3cccc4cccc2c34)cc1 | 4 | ? | 19% | 15µM* | -22% | 0%
CCOc1ccc(S(=O)(=O)N(C(=O)c2ccco2)c2cc3sc(=O)oc3c3ccccc23)cc1 | 23 | 8% | 3% | 9% | 32µM* | 10%
O=C(Nc1ccccc1)Nc1ccc(NC(=O)c2ccc(Cl)cc2)cc1 | -2 | . | . | . | -27% | .
Cc1nn(C)c(C)c1CN(C)C(=O)c1nn2c(c1Br)NC(c1cccs1)CC2C(F)(F)F (stereo not drawn) | -7 | 1% | 1% | 8.2µM* | 15% | 4%
Cc1ccc(N/N=C(\C#N)C(=O)c2ccsc2)cc1 | -6 | -16% | -3% | ? | 253% | 9%
Cc1cccc(C(=O)NNC(=O)c2ccccc2Br)c1 | -9 | 2% | -16% | ? | 239% | 4%
Cc1ccc(Cl)cc1-n1ccc2c(cnc3nc(C(F)(F)F)nn32)c1=O | -1 | . | . | . | 34% | .
CCCCCCOc1ccc(CNCCCOCC)cc1 | 3 | . | . | . | ? | .
CCOC(=O)c1c(NC(=O)C2=C(C)NC(=S)NC2c2ccc(F)cc2)sc(C)c1C (stereo not drawn) | -6 | ? | 0% | -29% | 28µM* | 0%
COc1cc(C(=O)NC(=S)NC(C)C)cc(OC)c1OC | 2 | 2% | 2% | -1% | 35µM* | -1%[9.22 µM]
CCc1nc(C)cn1S(=O)(=O)c1cc(Br)ccc1OC | 3 | ? | -6% | 23µM* | -1% | 0%
NS(=O)(=O)c1ccc(N/N=C/c2cn(-c3ccccc3)nc2-c2cccs2)c([N+](=O)[O-])c1 | -10 | 13µM* | 1% | 10µM* | 186% | -2%
CC(/C=C/c1ccccc1)=N/Nc1ccc(F)cc1F | -1 | . | . | . | 39% | .
SMILES | LDHA block | A549 viability | mIDH1 inhibitor | Nrf2 inh | 12-LOX inh | Nrf2 ARE act
Cc1nc(N2CCCCC2)sc1C(=O)c1ccc(SCCO)c([N+](=O)[O-])c1 | 9 | ? | -8% | 21µM* | 0% | 4%
O=C(NCC1(N2CCOCC2)CCSC1)Nc1ccccc1F (stereo not drawn) | -6 | . | . | . | -50% | .
CCCCCCn1c(SCC(=O)Nc2ccccc2)nc2c1c(=O)n(C)c(=O)n2C | 7 | . | . | . | -4% | .
COc1ccc(NC(=O)CCC(=O)c2cccs2)cc1Cl | -4 | 8% | 0% | 24% | 99% | 1%
Cc1ccc(CC(=O)NCCc2c[nH]c3ccccc23)cc1 | -2 | . | . | . | -12% | .
COc1ccc(OC)c(CCNC(=O)c2cc3c(s2)-c2c(C)cccc2OC3)c1 | 6 | 0% | -12% | -25% | 1% | 3%
COc1ccc(NC(=O)C(CC(C)C)N2Cc3ccccc3C2=O)cc1Cl (stereo not drawn) | -4 | . | . | . | 4% | .
Clc1ccc(-c2csc(N/N=C/c3ccco3)n2)cc1 | 0 | ? | 2% | ? | ? | 8.9µM*
Cc1cc(C)cc(OCC(=O)NNC(=O)c2ccccn2)c1 | 0 | -25% | -10% | 10µM* | 0% | 0%
CC(C)CC(=O)NC1(C(F)(F)F)C(=O)Nc2c1c(=O)[nH]c(=O)n2-c1ccccc1 (stereo not drawn) | 3 | -1% | -2% | -3% | 32µM* | 1%
CCCN(Cc1cc(=O)[nH]c2c(C)cc(C)cc12)C(=O)Nc1cc(Cl)c(OC)cc1OC | 28 | . | . | . | ? | .
CCNC(=O)c1cccc(NC(=O)c2cc(C3CC3)nc3c2cnn3C(C)C)c1 | -2 | -11% | -6% | 18µM* | 15% | 0%
COC(=O)CCCCCCCCCC[N+]1(C)CCCCC1 | -21 | 5% | 3% | -3% | ? | 0%
CCCn1c(=O)n(CC(=O)NCC(=O)Nc2cccc(C)c2C)c2ccccc21 | -8 | . | . | . | ? | .
Cc1ccc(N(C)C)cc1 | . | . | . | . | 6% | .
CCCn1c(=O)n(CC(=O)Nc2ccc(N3CCOCC3)cc2)c(=O)c2c1nc(C)n2CCOC | 9 | . | . | . | -4% | .
CCOc1ccc2c(=O)c(Oc3cccc(OC)c3)c(C)oc2c1 | -14 | . | . | . | ? | .
Cc1ccc(NC(=O)c2ccc3c(c2)NC(=O)CS3)cc1 | 8 | . | . | . | -33% | .
CCN=c1scc(C)n1/N=C/c1cc(Br)c(O)c(Br)c1 | -3 | ? | -1% | 8% | 25µM* | 1%
O=C(O)CC(Sc1n[nH]c(=S)s1)C(=O)O (stereo not drawn) | -4 | 0% | -3% | 2% | 2µM* | 0%
O=C1NC(=O)/C(=C/c2cccc3ccccc23)S1 | -12 | 1% | -5% | 6% | -104% | 4%
CCn1c(CNC(C)c2ccccc2)nc2cc(S(=O)(=O)N3CCOCC3)ccc21 (stereo not drawn) | 2 | . | . | . | 40% | .
Cc1ccc(-c2cc(C(=O)N(C)CCC#N)c3ccccc3n2)cc1 | 0 | . | . | . | -9% | .
NC(=O)C(C(=O)/C=C/c1ccc(Cl)cc1)=C1SCCS1 | 0 | ? | 13% | ? | -24% | 7.9µM*
